In the library only some 1.5% were active in any assay of this set; here they are far more common.
KAT2A inh = blocks human GCN5L2 histone acetyltransferase. Q92830. GCN5L2 HAT assay, ThioGlo1 CoA-SH fluorescence. Potency, µM (doses to about 58.9 µM), for the others: at the highest dose activity change, negative = inhibition, actives largely listed as inhibitors. hit rate 0.21% among 390,000. AID 504327; note: potency is the fitted concentration of half-maximal effect
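GCN5L2 (20nM final) in 50mM HEPES, 0.1mM EDTA pH 7.5, 0.01% Tween-20 was preincubated 15 min at room temperature with compound, then given ThioGlo1 (50uM), H3(1-25) peptide (75uM) and acetyl-CoA (70uM); CoA-thiol fluorescence (Ex340/Em540) was read at 0 and 20 min.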
FEN1 inh = inhibitors of human flap endonuclease 1. P39748. Recombinant FEN1 flap cleavage, fluorescence, 15 min. Potency, µM (titrated, usually from 114 µM), inactives show at the highest dose activity change, negative = inhibition, hits mostly inhibitors. hit rate 0.35% among 390,000. AID 588795; note: potency is the fitted concentration of half-maximal effect; nearly all actives have a fitted effect of over 65% in size
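Read-out was taken twice, immediately and after 15 min, following addition of 50 nM substrate to 10 nM FEN1 that had sat with test compound for 15 min at room temperature. Curves came from a four-parameter Hill model.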
PI5P4K alpha inh = inhibitors of human PI5P4K alpha; P48426; PI5P4Kalpha enzyme, ADP-Glo luminescence, 60 min; hits give low values; max response, %; hit rate 1.2% among 330,000; active = max response of -50% or lower; inconclusive = between -30% and -50%; inactive = -30% or higher; note: value at the top dose of about 77 µM
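Reactions run in 0.038 M HEPES pH 7.4, 0.28 mM EGTA, 0.1% CHAPS and 5% DMSO, with PI5P4Kalpha, substrate, compound and 5 microM ATP final, one hour at room temperature. Readout is ADP-Glo luminescence.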
APE1 inh = inhibitors of human APE1 endonuclease. P27695. recombinant APE1, TAMRA/BHQ-2 abasic DNA cleavage fluorescence. Potency, µM (series often up to 65.8 µM), inactives show at the top dose activity change, negative = inhibition, usual class: inhibitors. hit rate 0.35% among 350,000. AID 2517;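 note: potency is the fitted concentration of half-maximal effect; plate controls were vehicle for no effect and reference inhibitor for full effect; nearly all actives have a fitted effect of over 55% in size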
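APE1 at 0.75 nM final was preincubated with compound 15 min at room temperature, then 50 nM double-stranded THF abasic-site substrate (5'-TAMRA/3'-BHQ-2) was added. Fluorescence (ex 525/em 598 nm) was read kinetically; third-minus-first read gave activity.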
BLM helicase inh = Bloom syndrome helicase (human) inhibition; hit rate 0.2% among 350,000; recombinant BLM DNA unwinding, fluorescence dequenching; P54132; Potency, µM (highest dose often 56.1 µM), without a hit: top-dose activity change, negative = inhibition, usual class: inhibitors;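 note: potency is the fitted concentration of half-maximal effect; plate controls were vehicle for no effect and no enzyme for full effect; nearly all actives have a fitted effect of over 35% in size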
RECQ1 inh = blocks DNA unwinding by human RECQ1; hit rate 0.54% among 240,000; RECQ1 DNA unwinding, red fluorescence kinetic read; Potency, µM (highest dose often 57.3 µM), for the others: at the highest dose activity, negative = inhibition, hits mostly inhibitors;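 note: potency is the fitted concentration of half-maximal effect; plate controls were vehicle for no effect and no enzyme for full effect; nearly all actives have a fitted effect of over 30% in size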
Target sequence (P46063 whole entry, looked up): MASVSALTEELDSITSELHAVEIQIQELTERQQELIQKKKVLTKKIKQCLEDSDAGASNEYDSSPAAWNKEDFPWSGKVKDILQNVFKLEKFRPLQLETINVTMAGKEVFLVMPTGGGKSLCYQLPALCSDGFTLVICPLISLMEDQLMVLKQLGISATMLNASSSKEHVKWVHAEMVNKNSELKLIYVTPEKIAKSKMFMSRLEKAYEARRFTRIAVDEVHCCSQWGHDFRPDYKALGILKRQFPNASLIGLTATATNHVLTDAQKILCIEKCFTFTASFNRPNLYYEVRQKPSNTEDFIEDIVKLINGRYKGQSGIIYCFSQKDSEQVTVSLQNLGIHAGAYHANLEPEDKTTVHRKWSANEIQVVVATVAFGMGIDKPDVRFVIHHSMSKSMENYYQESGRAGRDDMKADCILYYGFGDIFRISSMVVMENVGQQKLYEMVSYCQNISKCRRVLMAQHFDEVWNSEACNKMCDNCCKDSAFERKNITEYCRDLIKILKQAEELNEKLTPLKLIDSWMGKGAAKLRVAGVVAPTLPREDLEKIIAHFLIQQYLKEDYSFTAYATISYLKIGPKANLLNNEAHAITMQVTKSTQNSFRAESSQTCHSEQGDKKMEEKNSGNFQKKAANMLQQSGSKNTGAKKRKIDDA
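RECQ1T1 50 nM; forked duplex (20 bp + 30-nt ss tails) 200 nM, ATP 2 mM final; pH 8.0, 2 mM MgCl2, 2.5 ug/ml poly(dI-dC); 15 min compound preincubation; discontinuous kinetic read over 2 h at RT.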
ADP-Glo interf = counter-screen for PI5P4K inhibitors: ADP-Glo detection interference, no enzyme | shares compounds with PI5P4K alpha inh | 1,100 tested, under 10 active | ADP-Glo detection counter-screen, luciferase luminescence, no enzyme | Potency, µM (titrated, usually from 76.9 µM), without a hit: at the top dose activity change, negative = inhibition, most hits filed as inhibitors
* hit, by the source's call; i = inactive; ? = inconclusive; · = no result shown; [ ] = remark or other dose. Unless noted, calls come from the whole dose curve; as a rule, active = well fitted curve in the direction sought with a large enough effect; inconclusive = small, poorly fitted or top-dose-only effect, or another doubt; inactive = no such curve, though single readings can be large; an effect the other way counts as inactive or inconclusive. Unless noted, % is set by controls: 0 for no effect and ±100 for the full control effect.

SMILES	KAT2A inh	FEN1 inh	PI5P4K alpha inh	APE1 inh	BLM helicase inh	RECQ1 inh	ADP-Glo interf
Cc1cc2nc(-c3ccco3)c(Cc3cccc(Cl)c3)n2c(C)c1Br	·	·	-56*	·	·	·	-1%
COc1cc2nc(COc3ccccc3[N+](=O)[O-])oc(=O)c2cc1OC	0%	1%	-57*	2%	3%	-7%	2%
CCN1CCN(Cc2ccc(NC(=O)c3ccc(C)c(NC(=O)N4CCNC4=O)c3)cc2C(F)(F)F)CC1	-3%	3%	-4	43%	6%	i	·
O=C(NCc1ccccc1)C(c1ccccc1)n1c(=O)c(-c2ccco2)nc2ccccc21 (stereo not drawn)	·	·	-64*	·	·	·	-4%
COc1c(Cl)cc(C(=O)NN)cc1Cl	-10%	1%	5	-1%	-5%	i	·
CCOC(=O)CSc1nc2ccc(NC(=O)CSc3nnnn3Cc3ccccc3)cc2s1	-13%	7%	-30	8%	-17%	2%	-3%
CCOC(=O)C1=C(CSc2nc(-c3ccccc3)ccc2C#N)OC(N)=C(C#N)C1c1cccnc1 (stereo not drawn)	-2%	?	?	-3%	-8%	-22%	·
CN(C)c1ccc(/C=C/C=C2/C=Cc3ccccc32)cc1	·	-5%	·	·	·	·	·
CC[n+]1cccc(Br)c1	·	-10%	·	·	·	·	·
CN1CCN(C(c2ccccc2)c2ccc(Cl)cc2)CC1 (stereo not drawn)	1%	12%	-52*	4%	·	·	1%
CN(C)c1ccc(/C=C/c2ccnc3ccc(F)cc23)cc1	·	12%	·	·	·	·	·
O=C(CSc1nccc(=O)[nH]1)NC1CCCc2ccccc21 (stereo not drawn)	1%	10%	2	3%	-5%	-1%	·
O=C(c1ccco1)N1CCN(C(=O)c2ccc(-c3ccc([N+](=O)[O-])cc3)o2)CC1	?	79µM*	-74*	?	·	·	3%
CCOC(=O)C1(C)CCCN(C(=O)c2ccccc2C(F)(F)F)C1 (stereo not drawn)	·	·	-79*	·	·	·	-5%
COC(=O)C1=C(C(=O)OC)[C@@H]2Nc3ccccc3[C@@]23C[C@@H](C(=O)OC)N(S(=O)(=O)c2c(C)noc2C)C3=N1	·	·	·	-3%[12.4 µM]	-5%[12.4 µM]	-8%[11.5 µM]	·
O=C(Cn1cncn1)NCc1ccccc1Br	-23%	-6%	-62*	0%	2%	-7%	-2%
Cc1cc(=O)[nH]c(/N=C(\N)Nc2ccc3c(c2)OCCO3)n1	-3%	-6%	4	0%	-3%	i	·
COc1cccc(C2=Nn3c(nnc3-c3cc(OC)ccc3OC)SC2)c1	·	·	·	10%	-11%	i	·
CC(=O)OCC1=C(C(=O)O)N2C(=O)C(NC(=O)Cc3ccccc3)C2SC1 (stereo not drawn)	-3%	6%	·	·	-12%	·	·
Oc1cc2cc(-c3csc(-c4ccc(F)cc4)n3)cc3c2n1CCC3	·	-1%	·	·	·	·	·
O=C(C[n+]1ccccc1Cl)c1cccc([N+](=O)[O-])c1	·	-14%	·	·	·	·	·
CN=Cc1nc(-c2ccccc2)oc1O	-13%	3%	-13	-5%	5%	1%	·
CC(=O)N=c1nc(-c2ccccc2)n(-c2ccccc2)s1	·	-16%	·	·	·	·	·
Cc1ccc(-c2csc(NC(=O)Cc3ccc(F)cc3)n2)o1	-25%	-22%	-56*	-4%	-9%	-3%	4%
Cc1ccc(C)c(OC(C)C(=O)Nc2ccc(S(=O)(=O)Nc3nccs3)cc2)c1 (stereo not drawn)	-6%	?	-62*	68%[12.4 µM]	-4%	·	0%
SMILES	KAT2A inh	FEN1 inh	PI5P4K alpha inh	APE1 inh	BLM helicase inh	RECQ1 inh	ADP-Glo interf
CC#CCN1c2ccccc2[C@]23C[C@@H](C(=O)OC)N(S(=O)(=O)c4ccc(C(F)(F)F)cc4)C2=NC(C(=O)OC)=C(C(=O)OC)[C@H]13	·	·	·	0%[12.4 µM]	-5%[12.4 µM]	-10%[11.5 µM]	·
CCOC(=O)c1ccc(N(C(=O)c2ccccc2)c2ccccc2)cc1	·	-27%	·	·	·	·	·
CNC(=S)N(Cc1ccco1)Cc1cc2cc3c(cc2[nH]c1=O)OCCO3	-1%	3%	-57*	-6%	0%	-10%	1%
NC1=NC(=Nc2cccc(S(N)(=O)=O)c2)c2ccccc21	1%	-1%	0	3%	2%	20%	·
COc1ccccc1N(CC(=O)NCc1ccco1)S(=O)(=O)c1ccc(C)cc1	-25%	?	-80*	21µM*	-30%	·	-2%
Cc1cc(NC(=O)c2sc(Nc3cccc(C(F)(F)F)c3)nc2N)no1	-12%	-11%	-67*	12%	-5%	-1%	2%
COc1ccc(NC(=O)c2oc3c(c2C)-c2nn(Cc4ccccc4Cl)cc2CC3)cc1OC	-8%	0%	·	·	-3%	·	·
CCN(CC(=O)N1CCC(C(N)=O)CC1)S(=O)(=O)c1cc(Cl)ccc1Cl	·	0%	-52*	·	·	·	4%
CCOc1ccc(-c2ccc(SC)nn2)cc1	-4%	6%	-50*	14%	-8%	13%	16µM*
COCCN(C(=O)COC(=O)c1cc2c(s1)CCCC2)c1c(N)n(Cc2ccccc2)c(=O)[nH]c1=O	-8%	0%	-56*	-15%	·	·	-3%
O=C(Nc1sc2c(c1C(=O)O)CCC2)c1ccccc1Cl	-28%	-4%	-59*	12%	2%	·	-8%
CCn1c(=O)[nH]c(=O)c2c(N)c(C(=O)c3cc(F)ccc3F)sc21	-4%	-2%	-64*	-5%	-3%	-2%	-8%
CC(=O)OCOC(=O)CN(CC(=O)OCOC(C)=O)c1ccccc1OCCOc1ccccc1N(CC(=O)OCOC(C)=O)CC(=O)OCOC(C)=O	1%	·	·	-10%	·	i	·
COc1ccc(N2C(=O)C3CC=C(Cl)CC3C2=O)cc1 (stereo not drawn)	0%	-3%	·	-8%	2%	i	·

Screening results deposited in PubChem by National Center for Advancing Translational Sciences (NCATS).
